Screens deposited in PubChem by several laboratories.
PTK2B oligo ant = antagonists of Pyk2 self-association, primary screen, Q293 cells, FERM NanoBiT luminescence, HTS | Protein-tyrosine kinase 2-beta (Homo sapiens), Q14289 | hits give low values | z-score (the deposit names both 25 µM and 10 µM) | hit rate 0.83% among 99,000 | AID 1347419, 2020;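 active = Z-score of -3 or lower, scaled per plate to the spread of control and sample wells; inactive = z-score above -3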;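 also: negative z-score means lost luminescence so less FERM oligomerization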
Target sequence (Q14289 whole entry, looked up): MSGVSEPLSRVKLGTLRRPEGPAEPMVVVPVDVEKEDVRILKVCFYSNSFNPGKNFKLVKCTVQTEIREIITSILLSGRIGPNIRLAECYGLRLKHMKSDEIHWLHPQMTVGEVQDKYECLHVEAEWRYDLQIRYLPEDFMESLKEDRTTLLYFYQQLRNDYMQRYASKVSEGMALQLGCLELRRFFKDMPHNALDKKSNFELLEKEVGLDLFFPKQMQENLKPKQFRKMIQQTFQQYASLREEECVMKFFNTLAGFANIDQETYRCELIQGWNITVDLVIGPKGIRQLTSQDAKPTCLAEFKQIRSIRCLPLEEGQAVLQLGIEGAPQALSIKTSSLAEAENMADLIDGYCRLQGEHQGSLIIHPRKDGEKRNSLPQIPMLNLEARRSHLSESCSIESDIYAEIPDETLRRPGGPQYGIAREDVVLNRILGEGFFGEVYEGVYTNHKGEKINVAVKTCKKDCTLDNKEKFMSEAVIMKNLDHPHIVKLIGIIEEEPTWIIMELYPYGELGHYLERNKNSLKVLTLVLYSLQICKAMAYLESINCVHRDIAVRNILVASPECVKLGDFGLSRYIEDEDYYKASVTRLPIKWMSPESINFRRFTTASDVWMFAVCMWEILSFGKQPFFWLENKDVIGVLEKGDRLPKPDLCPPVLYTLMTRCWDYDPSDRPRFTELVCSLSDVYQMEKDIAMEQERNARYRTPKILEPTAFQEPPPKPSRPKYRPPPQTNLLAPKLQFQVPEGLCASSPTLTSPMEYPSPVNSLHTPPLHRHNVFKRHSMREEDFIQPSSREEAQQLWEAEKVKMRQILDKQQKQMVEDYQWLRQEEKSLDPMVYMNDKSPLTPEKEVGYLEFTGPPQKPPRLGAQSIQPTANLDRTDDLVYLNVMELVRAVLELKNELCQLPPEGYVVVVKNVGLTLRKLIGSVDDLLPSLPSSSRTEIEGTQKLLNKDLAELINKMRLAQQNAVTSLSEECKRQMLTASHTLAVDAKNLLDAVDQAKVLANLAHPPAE
CYP2C19 act = human CYP2C19 activators, primary screen, biochemical, luminescence; activation factor at 5 µM; recombinant CYP2C19, luciferin-H EGE luminescence; hits give high values; 0 = fully inhibited enzyme, 1 = untreated enzyme; 96,000 tested, under 10 active; Cytochrome P450 2C19 (Homo sapiens), P33261;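 active = activation factor of at least 2 at 5 µM in the primary screen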
CYP2C9 inhib = blockers of cytochrome P450 2C9 activity – biochemical, luminescence, ADME assay, primary screen; hit rate 20% among 96,000; P11712; CYP2C9 Supersomes, luciferin-H conversion; inhibition, % at 5 µM;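 active = blocking of liver enzyme CYP2C9 beyond about 50% at 5 µM, limit read from the data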
Cav3 T inh = Cav3.2 calcium influx blockers – cell-based, Fluo-4 calcium fluorescence, FDSS, MLSMR library, primary screen | Cav3.2-expressing cells; hits give low values | B-score at 10 µM | AID 449739, 2010 | hit rate 4% among 100,000;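 active = single-dose well whose peak fluorescence ratio is a statistical outlier from its plate by either plate-standardised score or position-corrected B-score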
CYP2C19 inh = blockers of cytochrome P450 2C19 activity – biochemical, luminescence, ADME assay, primary screen. P33261. CYP2C19 Supersomes, luciferin-H EGE luminescence, 30 min. inhibition, % at 5 µM. hit rate 21% among 96,000. AID 778, 2007;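 active = CYP2C19 inhibition above a set limit at 5 µM in the primary screen, cut at about 50% in these data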
CYP2C9 activ = human CYP2C9 activators, primary screen, biochemical, luminescence | Cytochrome P450 2C9 (Homo sapiens), P11712 | hit rate 1.4% among 96,000 | recombinant CYP2C9, luciferin-H conversion; hits give high values; factor 1 = untreated enzyme, 0 = blocked | activation factor at 5 µM;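 active = activation factor of 2 or more for CYP2C9 at a 5 µM dose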
Each line names hits and unclear results; the compound was inactive in the other large screens. The list is not random: actives were taken first. Their share in the collection is about 27%.

CCOc1ccc(-n2c(SCc3ccc(C(=O)OC)o3)nc3c(c2=O)SCC3)cc1	CYP2C9 inhib 87, CYP2C19 inh 82
CCOC(=O)c1sc(NC(=O)C2C3C=CC(C3)C2C(=O)O)nc1C (stereo unspecified)	none
CC(=O)Oc1ccc(OC(C)=O)c(SCCCCCN2CCOCC2)c1	none
CCOC(=O)CN1C(=O)N[C@@H](c2cccc(C(F)(F)F)c2)C(C(C)=O)=C1C	none (no result: PTK2B oligo ant, CYP2C19 act, CYP2C9 inhib, CYP2C19 inh, CYP2C9 activ)
O=C(COc1cccc(Cl)c1)N/N=C\c1cc2ccccc2nc1Cl	none (no result: CYP2C19 act, CYP2C9 inhib, Cav3 T inh, CYP2C19 inh, CYP2C9 activ)
Cc1c(C)n(C(=O)CSc2nc3ccccc3[nH]2)c2ccccc12	CYP2C9 inhib 94, CYP2C19 inh 95
NNS(=O)(=O)c1ccc(Cc2ncc(C(F)(F)F)cc2Cl)s1	CYP2C19 inh 70
CC(C)OCCCNS(=O)(=O)c1ccc2ccccc2c1	CYP2C9 activ 3.4
O=C1CCCC2=C1C(c1ccncc1)c1c(nc(SCc3ccccc3)[nH]c1=O)N2 (stereo unspecified)	CYP2C9 inhib 90, CYP2C19 inh 87 (no result: Cav3 T inh)
Cc1cc2c(c(=O)o1)C(C13C=CC(CC1)C3)C(C#N)=C(N)O2 (stereo unspecified)	CYP2C9 inhib 75, CYP2C19 inh 72 (no result: Cav3 T inh)
CC(=O)c1cccc(NC(=O)CN(c2ccccc2)S(C)(=O)=O)c1	none
O=S(=O)(Nc1ncnc2sc3c(c12)CCC3)c1ccc(Cl)s1	CYP2C9 inhib 80.6
O=C(Cn1nc(-c2ccc(Cl)cc2)ccc1=O)NCc1ccc2c(c1)OCO2	CYP2C9 inhib 76.9, CYP2C19 inh 52.4 (no result: PTK2B oligo ant, Cav3 T inh)
CC(C)(C)c1nnc2sc(SCC(=O)c3cccs3)nn2c1=O	CYP2C9 inhib 96
Cc1csc(NC(=O)CSc2nc3ccccc3c(=O)[nH]2)n1	CYP2C9 inhib 55
O=C(Nc1ccc(Cl)cc1)c1ccc2c(c1)OCO2	none
Clc1ccc(CSc2cc3c(nn2)-c2ccccc2CC3)cc1Cl	Cav3 T inh -5.3
Cc1nn(C)cc1CNC(=O)c1cnn2c1NC(c1ccc(Br)cc1)CC2C(F)(F)F (stereo unspecified)	none
O=S(=O)(c1cccc(S(=O)(=O)N2CCCC2)c1)c1cccc(S(=O)(=O)N2CCCC2)c1	none
CCn1c(SCC(=O)Nc2ccc3c(c2)OCCO3)nnc1-c1ccco1	none
CCCCOCCCNC(=O)COc1ccccc1	none
CCS(=O)(=O)c1ccc2c(c1)N(S(C)(=O)=O)CC(C(=O)NCCOC)O2 (stereo unspecified)	none
C=CCn1c(SCC(=O)OC)nc2sc3c(c2c1=O)CCN(C)C3	CYP2C19 inh 60 (no result: PTK2B oligo ant)
COc1ccccc1NC(=O)c1ccc(CN(c2cc(Cl)ccc2C)S(=O)(=O)c2ccccc2)cc1	none
c1ccc(-c2nn3c(Cn4nnc5ccccc54)nnc3s2)nc1	CYP2C19 inh 78.5
O=C(CSc1nnc(-c2ccncc2)n1CC1CCCO1)Nc1nccs1 (stereo unspecified)	none (no result: CYP2C19 act, CYP2C9 inhib, CYP2C19 inh, CYP2C9 activ)
Cc1ccccc1COCCN1CCN(S(=O)(=O)c2ccccc2)CCC1=O	none (no result: PTK2B oligo ant, CYP2C19 act, CYP2C9 inhib, CYP2C19 inh, CYP2C9 activ)
CCOc1ccc(-n2c(SCC(=O)Nc3nccs3)nc3c(c2=O)SCC3)cc1	none (no result: PTK2B oligo ant)
O=C(NCC1COc2ccccc2O1)C1CCCN(S(=O)(=O)c2cccc3cccnc23)C1 (stereo unspecified)	CYP2C19 inh 75.3 (no result: PTK2B oligo ant)
CC1CN(Cc2ccc(Cl)cc2Cl)CC(C)O1 (stereo unspecified)	CYP2C19 inh 54
O=S(=O)(Nc1ccc2c(c1)nc1n2CCN(Cc2ccccc2)C1)c1ccc(F)cc1	none (no result: Cav3 T inh)
COc1ccc2cc3c(N)nn(C(=O)Cc4ccccc4OC)c3nc2c1	CYP2C9 inhib 75, CYP2C19 inh 78 (no result: PTK2B oligo ant)
O=C(CN1C(=O)NC2(CCc3ccccc32)C1=O)Nc1ccc(N2CCOCC2)cc1 (stereo unspecified)	none
COc1cccc(C2=NOC(C(=O)Nc3cccc(C(C)=O)c3)C2)c1OC (stereo unspecified)	CYP2C19 inh 58
Cc1cc(C)nc(N(C#N)CC(=O)c2ccccc2)n1	CYP2C9 activ 2.2
Cc1[nH]c2ccccc2c1C(O)CN1CCN(c2cccc(C(F)(F)F)c2)CC1 (stereo unspecified)	none
CCC(CC)C(=O)Nc1cccc(/C(C)=N/NC(=O)c2ccccc2Cl)c1	CYP2C19 inh 51
